# Screen size: about 330,000 compounds; about 7,700 (2.3%) were called active. Another 26% or so got no clear call; they are omitted. The list comes from a sample in which actives are over-represented; it also holds similar structures and randomly drawn compounds. A number with no mark means an inactive call. The call rests on the fitted dose curve; in most records, active means well fitted inhibition curve with a large enough effect; inconclusive means small, poorly fitted or top-dose-only effect, or effect the other way; inactive means flat fitted curve, though single readings scatter.
# Test: qHTS screen for small molecules that inhibit ELG1-dependent DNA repair in human embryonic kidney (HEK293T) cells expressing luciferase-tagged ELG1; further: nearly all actives have a fitted effect of over 55% in size
# Settings: HEK293T ELG1-luciferase reporter, luminescence, 16 h, DNA damage induced by 5-fluorouridine; series mostly up to 46.1 µM; activity change, negative = inhibition: at the top concentration
# Summary of the method: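 Cells (2,000 per well) received 5-fluorouridine plus test compound or DMSO and were incubated 16 hr at 37 °C, 5% CO2. Luciferase activity was read by luminescence 30 min after ONE-Glo addition; signal suppression marked inhibition of damage-induced ELG1 function.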
# On the % scale 0 is the no-effect control and ±100 the full control effect; potency means the concentration at half of the fitted maximal effect.
SMILES,"activity change, negative = inhibition",Potency
CCN(CC)c1ccc(NC(=O)CN2C(=O)NC3(CCc4ccccc43)C2=O)cc1 (stereo not drawn),5.28%,–
CC1CCN(C(=O)c2cccc(S(=O)(=O)N3CCCc4ccccc43)c2)CC1,16%,–
C=CC[C@@H](CC(=O)N[C@H](CO)Cc1ccccc1)C(=O)N[C@@H](COC(=O)[C@@H](CC=C)Cc1ccc(F)cc1)Cc1c[nH]c2ccccc12,-11.3%,–
CN(C)C(=O)CCc1ccc2c3c([nH]c2c1)[C@]1(CCc2ccccc2)[C@@H](C(=O)N2CCCCC2)C[C@H](CC(=O)NCCC2=CCCCC2)C(=O)N1CC3,-29.9%,–
O=C(COc1ccc([N+](=O)[O-])cc1Cl)Nc1ccc2[nH]c(=O)[nH]c2c1,-1.89%,–
COc1cc(OC)cc(-c2sc3ccc(OC)cc3c2-c2ccc3cc[nH]c3c2)c1,0%,–
Cc1ccc2c(CN3CCN(S(=O)(=O)c4ccccc4C(F)(F)F)CC3)cc(=O)oc2c1,–,17.8 µM (active)
COc1ccc(C2=NN(C(=O)CSc3nc(=O)n4ccc(C)cc4n3)C(c3ccc(C)cc3)C2)cc1 (stereo not drawn),-11.2%,–
Cc1ccc(C(=O)Nc2ncccc2C)cc1S(=O)(=O)N1CCOCC1,17.9%,–
CC(C(=O)Nc1ccc(O)c(C(=O)O)c1)N1C(=O)/C(=C/c2cccs2)SC1=S (stereo not drawn),10.8%,–
O=S(=O)(c1ccc(F)cc1)N1CCN=C1SCc1cccc(F)c1,0.508%,–
CC(=O)Nc1ccc(Nc2c3ccccc3nc3ccccc23)cc1,-3.14%,–
O=C(CSc1nc2ccc(Nc3nc(N4CCOCC4)nc(N4CCOCC4)n3)cc2s1)NCc1ccco1,–,2.59 µM (active)
CCc1ccc(N(CC)c2ncnc3nc[nH]c23)cc1,–,4.11 µM (active)
COc1ccc(NC(=O)C2CCC(CNC(=O)[C@@H]3Cc4ccccc4CN3)CC2)cc1 (stereo partly drawn),13.7%,–
Cc1ccc(C)c(N2CCN(C(=O)CCCn3c(=O)c4cccn4c4cccnc43)CC2)c1,–,18.3 µM (active)
COc1cc(N)c(Cl)cc1C(=O)OCC(=O)c1ccc2c(c1)NC(=O)CO2,–,3.66 µM (active)
CS(=O)(=O)c1ccc(Cl)c(NC(=O)COC(=O)c2cccc(S(=O)(=O)N3CCCC3)c2)c1,-2.83%,–
CCc1ccc(OCC(=O)N(Cc2ccccc2)C2CCS(=O)(=O)C2)cc1 (stereo not drawn),-4%,–
COc1ccc(-c2cc(C(=O)NCCCN3CCCC3=O)c3ccccc3n2)cc1OC,–,20.6 µM (active)
CCCn1nc(C(=O)NNC(=O)CCOc2ccccc2OCC)c2ccccc2c1=O,-22.5%,–
CCN(c1ccccc1)S(=O)(=O)c1cccc(C(=O)O)c1,0.0915%,–
CN(c1ccccc1)S(=O)(=O)c1cccc(C(=O)NNC(=O)c2ccncc2)c1,-1.9%,–
Cc1nn(Cc2ccccc2)c(C)c1CNC(=O)c1ccc(F)c(S(=O)(=O)N2CCOCC2)c1,-0.807%,–
COC(=O)[C@]1(S(=O)(=O)c2ccccc2)C[C@@H]2ON=C(c3ccc(OC)cc3)[C@@H]2C1,3.37%,–

SMILES,"activity change, negative = inhibition",Potency
COc1ccc(-c2csc(NC(=O)c3ccc(N4C(=O)CCC4=O)cc3)n2)cc1OC,11.1%,–
Cc1ccc(N2C(=O)N3[C@@H]4c5ccccc5OC[C@@H]4[C@@H](c4ccccc4)[C@@]3(C)C2=O)cc1,-0.661%,–
N#C/C(=C\c1cccnc1)C(=O)Nc1ccc(SC(F)F)cc1,19.2%,–
CCCCN(C(=O)c1ccc2ccccc2c1)c1c(N)n(CCCC)c(=O)[nH]c1=O,0%,–
O=C(N[C@H]1C/C=C\C(c2ccc(F)cc2)N(Cc2ccccc2)C(=O)C1)OCC1c2ccccc2-c2ccccc21 (stereo partly drawn),-10.5%,–
Cc1ccc(NC(=O)C2CCC(C(C)(C)C)CC2)cc1S(=O)(=O)N1CCOCC1 (stereo not drawn),–,23.1 µM (active)
COc1ccccc1C(CNC(=O)c1cccc(S(=O)(=O)Nc2ccc(F)cc2)c1)N(C)C (stereo not drawn),-1.22%,–
COc1ccccc1N1CCN(C(=O)C2Cc3ccccc3CN2C(=O)c2ccco2)CC1 (stereo not drawn),8.8%,–
COc1ccc(C(C)=O)cc1COc1ccc(Cl)c(C)c1,-6.19%,–
Cc1ccc(CN2CC(C(=O)N3CCN(S(=O)(=O)c4ccccc4)CC3)CC2=O)cc1 (stereo not drawn),3.98%,–
COc1ccc(C(=O)NC2CCN(C(=S)Nc3ccccc3)CC2)cc1,4.41%,–
COC(=O)c1noc(C)c1-c1ccnn1C(=O)c1ccc(Cl)cc1,3.21%,–
Cc1cc(C)n2nc(C(=O)Nc3cccc(S(=O)(=O)N4CCOCC4)c3)nc2n1,14.6%,–
CN1C2CCC1CC(NC(=O)c1ccc([N+](=O)[O-])cc1)C2 (stereo not drawn),2.06%,–
COc1cc(-c2n[nH]c(=S)n2Cc2ccccc2)cc(OC)c1OC,-2.15%,–
CN(CC(=O)NCC(c1ccccc1)N1CCCC1)S(=O)(=O)c1ccc(Cl)cc1 (stereo not drawn),8.82%,–
COCCCNC(=O)CC1C[C@H](C(=O)N2CCCCC2)[C@@]2(CCc3ccccc3)c3[nH]c4ccccc4c3CCN2C1=O (stereo partly drawn),7.79%,–
O=C(O)c1ccc(NC(=O)c2cn(-c3ccccc3)nc2-c2ccc(Cl)cc2)cc1,23.2%,–
O=C(CCNC(=O)c1ccccc1Cl)NCc1ccco1,4.02%,–
CN(C)/N=C/c1cc(Cl)cc([N+](=O)[O-])c1O,6.41%,–
CCOc1ccc(N(C)Cc2cc(=O)oc3ccc(OC)cc23)cc1,–,16.4 µM (active)
Cc1cc(C)c(C)c(S(=O)(=O)N2CCN(C(=O)c3ccc4c(=O)n5c(nc4c3)CCC5)CC2)c1C,-26.1%,–
COc1ccc(C(=O)Nc2ccccc2C(=O)N2CCN(c3ccccc3)CC2)cc1,8.95%,–
COc1ccc(C)cc1NC(=O)CN(C)S(=O)(=O)c1ccc2c(c1)n(C)c(=O)c(=O)n2C,7.65%,–
CCc1cccc(C)c1N1C(=O)CN(Cc2ccccc2)C1=S,-0.783%,–

SMILES,"activity change, negative = inhibition",Potency
Cc1ccc(C)c(-c2nnc(NC(=O)CS(=O)(=O)c3ccccc3)o2)c1,-2.86%,–
CCCc1cc(=O)[nH]c(SCC(=O)Nc2ccc(C(=O)Nc3ccccc3OC)cc2)n1,4.86%,–
Nc1ncnc2c1ncn2[C@@H]1O[C@H](CNCc2cccn2-c2nccs2)[C@@H](O)[C@H]1O,17.2%,–
c1ccc2c(c1)OCC(CNc1ncnc3nc[nH]c13)O2 (stereo not drawn),-16.6%,–
CC(C)(C)n1nnnc1C(c1ccc(F)cc1)N1CCN(Cc2ccc3c(c2)OCO3)CC1 (stereo not drawn),14.9%,–
Cc1nnc(SCC(=O)N/N=C/c2cn(-c3ccccc3)nc2-c2ccc(F)cc2)n1-c1ccccc1,-7.68%,–
O=[N+]([O-])c1ccc(O)c(/C=N/Nc2ccccc2[N+](=O)[O-])c1,–,18.3 µM (active)
C=CCSc1nnc(N2C(=O)C(O)=C(C(=O)c3ccco3)C2c2ccc(F)cc2)s1 (stereo not drawn),-9.68%,–
COc1ccc(CCN(C(=O)COc2ccccc2)c2nc(-c3ccccc3)cs2)cc1OC,–,23.1 µM (active)
Cc1cc(C)cc(NC(=O)C2CCCN(S(=O)(=O)c3ccc4[nH]c(=O)ccc4c3)C2)c1 (stereo not drawn),-7.94%,–
Cc1ccc(NC(=O)CCC(=O)N2CCC(c3ccccc3)=N2)cc1S(=O)(=O)N1CCCCC1,18.5%,–
CN(CCNC(=O)c1cc2c(-c3ccccc3F)nn(C)c2s1)C1CCCCC1,-7.81%,–
CCNC(=S)N1CCN(c2ncccn2)CC1,-1.72%,–
CCN(C(=O)COC(=O)CCOc1cccc(C)c1)c1c(N)n(Cc2ccccc2)c(=O)[nH]c1=O,2.9%,–
O=C(Nc1ccc(S(=O)(=O)Nc2ncccn2)cc1)C12CC3CC(CC(C3)C1)C2,12.4%,–
Cc1ccc(-c2cc(C(=O)NC3CCN(Cc4ccccc4)CC3)c3ccccc3n2)cc1,11.4%,–
COc1ccc(C(=O)Nc2nc(-c3ccc(S(=O)(=O)N4CCOCC4)cc3)cs2)cc1,–,11.6 µM (active)
CC(=O)c1c(C)[nH]c(C(=O)COC(=O)CCOc2ccc(C)cc2)c1C,12.8%,–
CC(Oc1ccc(Br)cc1)C(=O)NCC(c1ccco1)N1CCCCC1 (stereo not drawn),-0.374%,–
Cc1ccc(C(=O)NCCNC(=O)c2cnccn2)cc1,-0.272%,–
COc1ccc(CCNC(=O)CSCc2ccc(Br)cc2)cc1OC,-25.8%,–
CC1CC(C)CN(CCOc2cccc3ccccc23)C1 (stereo not drawn),2.83%,–
COC(=O)c1ccc2c(=O)n(CCN3CCOCC3)c(SCC(=O)Nc3cccc(OC)c3)nc2c1,-4.3%,–
CCOC(=O)N1CCN(C(=O)c2cn(C)c3ccc(S(=O)(=O)N(CC)CC)cc3c2=O)CC1,0.556%,–
Cn1c(=O)c2c(SCC(=O)NCC3CCCO3)nc(CC(C)(C)C)nc2n(C)c1=O (stereo not drawn),-10%,–

SMILES,"activity change, negative = inhibition",Potency
CCOc1ccccc1NC(=O)CCS(=O)(=O)c1cccc2nsnc12,-1.26%,–
COC(=O)[C@]1(C)N[C@H](CN(C)C(=O)c2ccc(C(C)(C)C)cc2)[C@@H]2C(=O)N(C)C(=O)[C@@H]21,9.59%,–
Nc1ncnc2c1ncn2[C@@H]1O[C@H](CNS(=O)(=O)c2ccc(-c3ccno3)s2)[C@@H](O)[C@H]1O,12.8%,–
CC(OC(=O)CCCc1c[nH]c2ccccc12)C(=O)Nc1ccc(S(N)(=O)=O)cc1 (stereo not drawn),3.33%,–
O=C(c1cc(C(=O)N2CCN(c3ccc(F)cc3)CC2)cc([N+](=O)[O-])c1)N1CCN(c2ccc(F)cc2)CC1,–,11.2 µM (active)
CCc1ccc(CN(C)C(=O)C2CCC(=O)N(Cc3cccc(OC)c3)C2)nc1 (stereo not drawn),16.9%,–
COc1ccc(NC(=O)COC(=O)c2n[nH]c3ccccc23)c(OC)c1,-16.4%,–
COc1cc(OC)cc(C(=O)NC2CCN(C(=O)N3c4ccccc4Sc4ccccc43)CC2)c1,–,13 µM (active)
COc1cccc(NC(=S)N(CCc2c(C)[nH]c3ccccc23)Cc2ccco2)c1,–,20.6 µM (active)
COc1ccc(OC)c(CNC(=O)C2CCCN(c3nc4ccccc4o3)C2)c1 (stereo not drawn),-15.2%,–
Cc1ccc(C(=O)Nc2nnc(C3=COCCO3)o2)cc1C,4.93%,–
Cc1ccc(N(CC(=O)Nc2cccc(N(C)S(C)(=O)=O)c2)S(C)(=O)=O)cc1,–,6.51 µM (active)
CCCn1c(CCNc2nc(-c3ccc(OC)cc3)cs2)nc2ccccc21,-26%,–
CCC(=O)Nc1ccc(S(=O)(=O)NCC2CCCO2)cc1 (stereo not drawn),-9.4%,–
CCCn1c(C2CCCN2c2nc(-c3ccc(C)cc3)cs2)nc2cc(Cl)c(N3CCCCC3)cc21 (stereo not drawn),-1.63%,–
CCOC(=O)c1cnc2[nH]c3ccccc3n2c1=O,4.07%,–
O=C(c1ccc(Cl)c(S(=O)(=O)N2CCCCCC2)c1)N1CCN(c2ccc(O)cc2)CC1,–,20.6 µM (active)
CC(=O)N1c2ccc(S(=O)(=O)N3CCCC(C(=O)NCc4ccc(Cl)cc4)C3)cc2CC1C (stereo not drawn),-15.6%,–
O=C(COc1ccc(S(=O)(=O)N2CCCCC2)cc1)NCc1ccccn1,-4.87%,–
CCc1ccc(OCC2c3cc(OC)c(OC)cc3CCN2C(C)=O)cc1 (stereo not drawn),–,6.51 µM (active)
CC(=O)Nc1cccc(OCC(=O)/C=C2\N(C)c3ccccc3C2(C)C)c1,–,18.3 µM (active)
CNC(=O)c1sc(Nc2ccc(OCc3ccccc3)cc2)nc1C,–,8.2 µM (active)
c1ccc(-c2cc3c(NCC4COc5ccccc5O4)ncnc3s2)cc1 (stereo not drawn),–,20.6 µM (active)
